Structures are written as SMILES. Calls of active or inactive are those of the source. How the source made its calls: active means hit-call score of the fitted dose curve at least 0.9, where 1 is the maximum; inactive means score below 0.9.

This test can be described thus: CCTE_Shafer_MEA_dev_firing_rate_mean: CCTE's Neural Network Formation Assay for Mean Firing Rate, Shafer Lab (AID 2284031).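 On AC50: curve fitted for loss of firing so AC50 reflects decreased mean firing rate.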 Here is the method: CCTE_Shafer_MEA_dev assay is conducted using Axion Biosystems 48 well microelectrode array (MEA) plates and Maestro recording system. Each well of the MEA plate contains a grid of 16 microelectrodes embedded in the culture surface. Electrically active cells, such as neurons, can be cultured over the electrodes, and electrical activity in these cells can be recorded extracellularly. The spontaneous firing of neurons is captured from each electrode on a microsecond timescale providing both temporally and spatially precise data. […] The CCTE_Shafer_MEA_dev assay uses primary cultures of rat cortical neurons. Recordings are made on days post-plating 5, 7, 9 and 12. As these cultures mature over time, neural networks develop functional activity and form cohesive networks in which electrical activity can be highly coordinated. CCTE_Shafer_MEA_dev_firing_rate_mean is 1 of 19 assay components of the CCTE_Shafer_MEA_dev assay. It measures the frequency of spikes (action potential firings) as the total number of spikes divided by the length of the recording in a microelectrode array (MEA) using Axion Biosystems Maestro 768 channel amplifier with the AxIS adaptive spike detector. The firing rate is averaged across the active electrodes to report a well-mean value. To collapse across multiple recordings made on days post-plating 5, 7, 9 and 12, the trapezoidal area-under-the-curve of the component is calculated.Data from the assay component CCTE_Shafer_MEA_dev_firing_rate_mean was analyzed into 1 assay endpoint. This assay endpoint, CCTE_Shafer_MEA_dev_firing_rate_mean, was analyzed in the negative analysis fitting direction relative to DMSO as the negative control and baseline of activity. Using a type of functional reporter, gain or loss-of-signal activity can be used to understand electrical activity.
On the day prior to culture, each well was coated thoroughly with 150 uL of 0.05% polyethyleneimine (PEI, Sigma Cat P3143) in 50 mM HEPES (Sigma Cat H7523) at a pH of 8. The plate was incubated at 37C for one hour. PEI was rinsed out with 500 uL of sterile water three times. Plates were stored at 4C until the day of culture. This culture was plated at a seeding density of 1.5 x 10^5 cells/well on a 48-well MEA plate, prepared as described above. Cells were administered via a 25 uL media/laminin ([…]; Sigma Cat L2020-1MG) drop directly onto the microelectrode array, as adding the cells with the laminin results in better attachment than pre-coating with laminin. After 2 hours, an additional 475 uL of cortical media was added and the cells returned to the incubator. Exposure starts at day 0 of plating and is continued over twelve days of network development until the experiment is terminated. Cells are fed with fresh medium on DIV 5 and 9, following the recordings on those days. The entire volume of media in the well is exchanged and any vehicle or compound treatment is renewed. Complete details are found in OP-NHEERL/ISTD/SBB/TJS/2015-03-r0 (available on request, email shafer.tim@epa.gov). Measurement of the electrical activity is non-invasive, and recordings can be made from the same plate over multiple different days of the culture. In cortical neurons, this allows for the measurement of extracellular action potentials over the period during which networks form in the MEA plate.
As to `Cc1ccccc1OP(=O)(Oc1ccccc1C)Oc1ccccc1C`, the molecule was called inactive.

For the molecule `CNC(=O)CSP(=O)(OC)OC`, the call was inactive.

Take `CCOCn1c(-c2ccc(Cl)cc2)c(C#N)c(Br)c1C(F)(F)F`: the half-maximal activity concentration (AC50) was 3.01 µM (active).

On to `CC(=O)C(F)(F)C(F)(F)F`, for which the result was inactive.

On to `C=CCOC(F)(C(F)(F)F)C(F)(F)F`, for which the molecule was called inactive.

Regarding `C=CC(F)(C(F)(F)F)C(F)(F)C(F)(F)F` (stereo not given), the call was inactive.

Regarding `Cc1cc(C(F)(C(F)(F)F)C(F)(F)F)ccc1NC(=O)c1cccc(I)c1C(=O)NC(C)(C)CS(C)(=O)=O`, the molecule was classed as inactive.

Turning to `NC(=O)c1ccc(N)nc1`, the half-maximal activity concentration (AC50) is 9.03 µM (active).

In the case of `OC(Cc1ccccc1Cl)(Cn1[nH]cnc1=S)C1(Cl)CC1` (stereo not given), the AC50 was 20.8 µM (active).

In the case of `CC1(C)[C@H](C(=O)O[C@H](C#N)c2cccc(Oc3ccccc3)c2)[C@@H]1/C=C(\Cl)C(F)(F)F`, the molecule was called inactive.

`CS(=O)(=O)c1ccc(C(=O)C2C(=O)CCCC2=O)c(Cl)c1COCC(F)(F)F`: the call was inactive.

As for `CC(F)(F)CC(F)(F)F`, the result was inactive.

Take `FC(F)OCC(F)(F)C(F)(F)F`: the result was inactive.

Regarding `O=S(=O)(F)C(F)(F)C(F)(F)C(F)(F)C(F)(F)F`, the molecule was called inactive.

Turning to `CC(C)[C@@H](Nc1ccc(C(F)(F)F)cc1Cl)C(=O)OC(C#N)c1cccc(Oc2ccccc2)c1` (stereo not given in full), the molecule was classed as inactive.
